Results filed as inconclusive are left out. Where a call stands in place of a potency, no number is given. Calls of active or inactive are those of the source. The call rests on the fitted dose curve; in most records, active means well fitted inhibition curve with a large enough effect; inconclusive means small, poorly fitted or top-dose-only effect; inactive means no such curve, though single readings can be large or run the other way.
Test: BET inhibitor-based combinations targeting novel dependencies in MECOM-rearranged (r) AML: UCSD-AML1 cell line (AID 2202235); further: nearly all actives have a fitted effect of over 40% in size
Details: UCSD-AML1 AML cells viability, CellTiter-Glo, 48 h; series mostly up to 46 µM
Source text: Ecotropic viral insertion site 1 (EVI1) is located on chromosome 3q26.2 as part of the MECOM (MDS and EVI1 complex) locus. Under normal hematopoiesis, EVI1 is a regulator of hematopoietic stem cell maintenance and self-renewal and EVI1 levels decrease as the cells differentiate. In approximately 5-10% of de novo acute myeloid leukemia (AML) EVI1 is aberrantly expressed, including Chromosomal inv(3)(q21;q26.2) or t(3;3)(q21;q26.2) alterations (MECOM-r) that account for about 50% of AML with EVI1 overexpression 31. AMLs with high levels of EVI1 have a poor prognosis and an overall survival time averaging between 10-14 months. EVI1 overexpression confers resistance in leukemia cells, highlighting the need to develop new targeted therapies for EVI1 overexpressing AMLs. Here, we performed an unbiased chemical drug screening by evaluating the single agent activity of a collection of 2,480 oncology-focused, approved and investigational drugs (NCATS Mechanism Interrogation Plates, MIPE v5.0) against a panel of seven AML cell lines. These included four MECOM-r cell-lines (AML-191, AML-194, UCSD-AML1 and HNT-34) and three non-MECOM-r AMLs (MV4-11, OCI-AML3 and SET-2). Exploiting the mechanistic redundancy built in the library, we identified target-level sensitivities in MECOM-r AML cells and relative activity as compared to other AML subtypes.
A collection of 2480 mechanistically annotated dugs (MIPE v5.0) was used to screen four 3q26.2 rearranged AML cell lines and three non-3q26.2 rearranged AML cell lines. This library purposely exploits redundancy by including multiple inhibitors of key onco-targets, while simultaneously encompassing mechanistic diversity, targeting more than 800 distinct mechanisms of action. Briefly, cells were seeded in 5 uL of growth media using a Multidrop Combi dispenser into 1536 well white polystyrene tissue culture treated plates (Corning) at a density of 500cells/well. For each cell-line, for each of the 2480 drugs in MIPE v5.0 library, an 11-point dose curve was generated via a 1536 pin-tool. Plates were incubated for 48 hr at standard incubator conditions, covered by a stainless steel gasketed lid to prevent evaporation. Cell viability was determined by luminescence based, Cell Titer Glo assay (Promega). In detail, 3 uL of Cell Titer Glo were added to each well and plates were incubated at room temperature for 15 min with a stainless-steel lid in place. Luminescence readings were taken using a Viewlux (PerkinElmer) with a 2 s exposure time per plate. Compound dose-response curves were normalized to DMSO and empty well controls on each plate. Quantitative drug activity data from dose-response curves was determined utilizing area Under the Curve (AUC) and Z-transformed AUC (Z-AUC, a mean-centering transformation applied to each individual cell-line screened).
Potency means the concentration at half of the fitted maximal effect.

Question: Which Potency does the source give for `CCCC[N+]1(C)[C@H]2CC(OC(=O)[C@H](CO)c3ccccc3)C[C@H]1[C@H]1O[C@H]12` (stereo not given in full) here?
Answer: inactive

Question: With `C[C@]12CC[C@H]3[C@@H](CCC4=CC(=O)CC[C@@]43C)[C@H]1CC[C@H]2OC(=O)CCC1CCCC1` as the compound, how does the Potency read?
Answer: inactive

Question: Which Potency does the source give for `C[C@@H]1CN(Cc2ccc(F)cc2)CCN1C(=O)COc1ccc(Cl)cc1NC(N)=O` here?
Answer: inactive

Question: For `C=C[C@H]1CN2CCC1C[C@@H]2[C@@H](O)c1ccnc2ccccc12` (stereo not given in full), which Potency is on record?
Answer: inactive

Question: With `C/C(O)=C(\C#N)C(=O)Nc1cc(Br)ccc1Br` as the compound, how does the Potency read?
Answer: inactive

Question: For `COc1cc2cc(c1Cl)N(C)C(=O)C[C@H](OC(=O)C(C)C)[C@]1(C)O[C@@H]1[C@H](C)[C@@H]1C[C@@](O)(NC(=O)O1)[C@H](OC)/C=C/C=C(\C)C2`, which Potency is on record?
Answer: inactive

Question: For `CC(C)[C@]12O[C@H]1[C@@H]1O[C@]13[C@]1(O[C@H]1C[C@H]1C4=C(CC[C@@]13C)C(=O)OC4)[C@@H]2O`, which Potency is on record?
Answer: 41.7 nM (active)

Question: For `CN(C)[C@@H]1C(=O)C(C(N)=O)=C(O)[C@@]2(O)C(=O)C3=C(O)c4c(O)cccc4[C@@](C)(O)[C@H]3C[C@@H]12`, which Potency is on record?
Answer: inactive

Question: With `O=C(Oc1ccc([N+](=O)[O-])cc1)N1CCC(C(O)(c2ccc3c(c2)OCO3)c2ccc3c(c2)OCO3)CC1` as the compound, how does the Potency read?
Answer: inactive

Question: Which Potency does the source give for `Cc1cccc(C)c1NC(=O)CN1CCCC1=O` here?
Answer: inactive

Question: With `CC(C)CC(N(C)C)C1(c2ccc(Cl)cc2)CCC1` (stereo not given) as the compound, how does the Potency read?
Answer: inactive

Question: For `C[C@@H]1O[C@@H](O[C@@H]2C=C3CC[C@@H]4[C@H](CC[C@]5(C)[C@@H](c6ccc(=O)oc6)CC[C@]45O)[C@@]3(C)CC2)[C@H](O)[C@H](O)[C@H]1O`, which Potency is on record?
Answer: 18.6 nM (active)

Question: For `Cc1ncc(OC[C@@]2(c3cccc(F)c3)C[C@H]2C(=O)Nc2ccc(F)cn2)c(C)n1`, which Potency is on record?
Answer: inactive

Question: For `CCOC(=O)Nc1ccc(NCc2ccc(F)cc2)cc1N`, which Potency is on record?
Answer: inactive

Question: With `C/C(=C\c1csc(C)n1)[C@@H]1C[C@@H]2O[C@@H]2CCC[C@H](C)[C@H](O)[C@@H](C)C(=O)C(C)(C)[C@@H](O)CC(=O)O1` as the compound, how does the Potency read?
Answer: 18.6 nM (active)

Question: With `COc1cc(C)[nH]c(=O)c1CNC(=O)c1c(C)n([C@H](C)C2CCOCC2)c2ccccc12` as the compound, how does the Potency read?
Answer: inactive

Question: Which Potency does the source give for `COc1cc(C)[nH]c(=O)c1CNC(=O)c1c(C)n([C@H](C)C2CCN(CC(F)(F)F)CC2)c2ccccc12` here?
Answer: inactive

Question: Which Potency does the source give for `C[C@]12CC[C@@H]3c4ccc(OC(=O)N(CCCl)CCCl)cc4CC[C@H]3[C@@H]1CC[C@@H]2OP(=O)(O)O` here?
Answer: inactive

Question: With `C[C@](O)(COc1ccc(C#N)cc1)C(=O)Nc1ccc(C#N)c(C(F)(F)F)c1` as the compound, how does the Potency read?
Answer: inactive

Question: For `CNCC(O)c1ccc(O)cc1` (stereo not given), which Potency is on record?
Answer: inactive

Question: With `CC(=O)c1c(O)c(C)c(O)c(Cc2c(O)c3c(c(C(=O)/C=C/c4ccccc4)c2O)OC(C)(C)C=C3)c1O` as the compound, how does the Potency read?
Answer: 4170 nM (active)

Question: For `CCCN1CCO[C@@H]2c3cc(O)ccc3OC[C@H]21`, which Potency is on record?
Answer: inactive

Question: For `C[C@@H]1CC[C@@]2(OC1)O[C@H]1C[C@H]3[C@@H]4CC=C5C[C@@H](O[C@@H]6O[C@H](CO)[C@@H](O[C@@H]7O[C@@H](C)[C@H](O)[C@@H](O)[C@H]7O)[C@H](O)[C@H]6O[C@@H]6O[C@@H](C)[C@H](O)[C@@H](O)[C@H]6O)CC[C@]5(C)[C@H]4CC[C@]3(C)[C@H]1[C@@H]2C`, which Potency is on record?
Answer: 8330 nM (active)

Question: For `Cn1cc(C2=C(c3cn(C4CCN(Cc5ccccn5)CC4)c4ccccc34)C(=O)NC2=O)c2ccccc21`, which Potency is on record?
Answer: inactive

Question: With `C[C@H]1[C@H](O)[C@@H](C)/C=C/C=C/CC/C=C/C=C/C=C/C=C/[C@H](O[C@@H]2O[C@H](C)[C@@H](O)[C@H](N)[C@@H]2O)C[C@@H]2O[C@](O)(C[C@@H](O)[C@H](O)CC[C@@H](O)C[C@@H](O)C[C@@H](O)CC(=O)O[C@H]1C)C[C@H](O)[C@H]2C(=O)O` as the compound, how does the Potency read?
Answer: inactive

Question: Which Potency does the source give for `Cc1sc2c(c1C)C(c1ccc(Cl)cc1)=NC(CC(=O)Nc1ccc(O)cc1)c1nnc(C)n1-2` (stereo not given) here?
Answer: 742 nM (active)

Question: For `CC(O)(CS(=O)(=O)c1ccc(F)cc1)C(=O)Nc1ccc(C#N)c(C(F)(F)F)c1` (stereo not given), which Potency is on record?
Answer: inactive

Question: Which Potency does the source give for `C/C1=C/C[C@@H](/C(C)=C/c2csc(C)n2)OC(=O)C[C@H](O)C(C)(C)C(=O)[C@H](C)[C@@H](O)[C@@H](C)CCC1` here?
Answer: 118 nM (active)

Question: For `COC(=O)[C@@H](N)CCCN=C(N)N[N+](=O)[O-]`, which Potency is on record?
Answer: inactive

Question: Which Potency does the source give for `Cc1[nH]nc2ccc(-c3cncc(OC[C@@H](N)Cc4c[nH]c5ccccc45)c3)cc12` here?
Answer: 468 nM (active)

Question: For `Cn1c(CCCC(=O)O)nc2cc(N(CCCl)CCCl)ccc21`, which Potency is on record?
Answer: 18600 nM (active)

Question: Which Potency does the source give for `CC(C)(NC(=O)O[C@@H]1CN2CCC1CC2)c1csc(-c2ccc(F)cc2)n1` here?
Answer: inactive

Question: Which Potency does the source give for `O=c1[nH]c2ccccc2n1CCCN1CCC(n2c(=O)[nH]c3cc(Cl)ccc32)CC1` here?
Answer: inactive

Question: With `CCN(CC)C(=O)c1ccc(C2=CC3(CCNCC3)Oc3cccc(O)c32)cc1` as the compound, how does the Potency read?
Answer: inactive

Question: With `CO/C1=C/C(C)=C\[C@@H](C)[C@@H](O)[C@@H](C)C/C(C)=C\C=C/[C@H](OC)[C@@H]([C@@H](C)[C@@H](O)[C@H](C)[C@@]2(O)C[C@@H](O)[C@H](C)[C@@H](C(C)C)O2)OC1=O` as the compound, how does the Potency read?
Answer: inactive

Question: For `Clc1ccccc1C(c1ccccc1)(c1ccccc1)n1cccn1`, which Potency is on record?
Answer: inactive

Question: For `COC[C@H]1OC(=O)c2coc3c2[C@@]1(C)C1=C(C3=O)[C@@H]2CC[C@H](O)[C@@]2(C)C[C@H]1OC(C)=O`, which Potency is on record?
Answer: 1660 nM (active)

Question: Which Potency does the source give for `O=P1(NCCCl)OCCCN1CCCl` (stereo not given) here?
Answer: inactive

Question: For `CN1C(=O)CCS(=O)(=O)C1c1ccc(Cl)cc1` (stereo not given), which Potency is on record?
Answer: inactive

Question: For `C/C(=C\c1csc(C)n1)[C@@H]1C[C@@H]2O[C@]2(C)CCC[C@H](C)[C@H](O)[C@@H](C)C(=O)C(C)(C)[C@@H](O)CC(=O)O1`, which Potency is on record?
Answer: 5.9 nM (active)

From PubChem BioAssay (NCATS)
